Screens: PubChem, National Center for Advancing Translational Sciences (NCATS)
Sampled rows, rich in hits. Any-hit rate of the full collection: about 2.3%.
AMA1 RON2 block – AMA1-RON2 (P. falciparum) interaction inhibition. hit rate 0.2% among 360,000. AlphaScreen AMA1-biotinylated RON2 peptide binding. Potency, µM (titrated, usually from 58.2 µM), without a hit: at the highest dose activity change, negative = inhibition, usual class: inhibitors;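 further: 0% = vehicle wells and -100% = peptide control; nearly all actives have a fitted effect of over 45% in size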
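AMA1 (3D7) with his tag at 25 nM final met compounds first, then biotinylated RON2 peptide at 25 nM; detection used donor plus acceptor beads, 10 µg/mL apiece, read by AlphaScreen after 30 min at room temperature.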
Lassa entry inh – Lassa virus entry inhibition; Lassa virus pseudotype entry inhibition, cell reporter; Potency, µM (top dose mostly 37.9 µM), inactives show at the top dose activity change, negative = inhibition, hits mostly inhibitors; hit rate 1.2% among 300,000; AID 540256; calls by dose curve; tested in HEK293 cells; further: nearly all actives have a fitted effect of over 50% in size
AmpC no deterg – AmpC beta-lactamase inhibition without detergent; P00811; AmpC nitrocefin hydrolysis, absorbance 480 nm, 0.0001% Triton; Potency, µM (highest dose often 57.1 µM), without a hit: at the top dose activity change, negative = inhibition, most hits filed as inhibitors; hit rate 0.52% among 330,000;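 further: plate controls were no compound for no effect and no enzyme for full effect; nearly all actives have a fitted effect of over 20% in size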
Target sequence (P00811 whole entry, looked up): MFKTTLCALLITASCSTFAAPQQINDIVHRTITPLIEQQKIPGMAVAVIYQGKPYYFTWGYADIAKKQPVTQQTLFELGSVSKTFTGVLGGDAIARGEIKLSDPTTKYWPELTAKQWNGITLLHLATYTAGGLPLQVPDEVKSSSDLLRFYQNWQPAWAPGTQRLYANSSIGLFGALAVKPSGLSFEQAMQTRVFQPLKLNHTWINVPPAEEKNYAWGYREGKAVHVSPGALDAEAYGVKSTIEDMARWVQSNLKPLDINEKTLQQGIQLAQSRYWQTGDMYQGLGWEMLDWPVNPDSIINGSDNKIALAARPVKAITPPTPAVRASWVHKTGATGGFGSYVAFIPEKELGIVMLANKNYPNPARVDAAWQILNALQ
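AmpC (5.3 nM in the dispensed reagent) in 20 mM phosphate pH 7.0 with 0.01% (detergent screen) or 0.0001% Triton X-100 was preincubated with compounds for 15 min at room temperature. Nitrocefin was then added from an 800 uM solution, and hydrolysis was followed at 480 nm.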
Marburg entry inh – blocks Marburg virus binding to or entry into cells; hit rate 1.8% among 300,000; Marburg virus pseudotyped entry inhibition, cell reporter; AID 540276; Potency, µM (doses to about 37.8 µM), for inactives: top-dose activity change, negative = inhibition, most hits filed as inhibitors; calls by dose curve; tested in HEK293 cells
AmpC detergent – blocks E. coli AmpC beta-lactamase in detergent assay; AID 485294; Potency, µM (top dose mostly 114 µM), for the others: top-dose activity change, negative = inhibition, usual class: inhibitors; P00811; AmpC hydrolysis of nitrocefin, absorbance 480 nm, 0.01% Triton; hit rate 0.041% among 370,000;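 further: 0% = no-compound wells and -100% = no-enzyme wells; nearly all actives have a fitted effect of over 25% in size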
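AmpC (5.3 nM in the dispensed reagent) in 20 mM phosphate pH 7.0 with 0.01% (detergent screen) or 0.0001% Triton X-100 was preincubated with compounds for 15 min at room temperature. Nitrocefin was then added from an 800 uM solution, and hydrolysis was followed at 480 nm.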
* hit, by the source's call; ? = inconclusive; nt = not tested or not shown; ! = repeats disagree; [ ] = dose if it differs, or a comment. Unless noted, the call rests on the fitted dose curve; in most records, active means well fitted curve in the direction sought with a large enough effect; inconclusive means small, poorly fitted or top-dose-only effect, or another doubt; inactive means no such curve, though single readings can be large; an effect the other way counts as inactive or inconclusive. Unless noted, on the % scale 0 is the no-effect control and ±100 the full control effect; potency means the concentration at half of the fitted maximal effect.

SMILES	AMA1 RON2 block	Lassa entry inh	AmpC no deterg	Marburg entry inh	AmpC detergent
COc1ccc(C2=CC(c3ccc(F)cc3)n3ncc(C(=O)Nc4ccc(C)cc4)c3N2)cc1 (stereo not given)	nt	?	nt	nt	1%
CN(c1cccc(NC(=O)CN(c2ccc(F)cc2)S(C)(=O)=O)c1)S(C)(=O)=O	2%	-5%	-2%	11%[46.1 µM]	5%
CCC(Sc1nc2ccsc2c(=O)n1Cc1ccc(C(=O)O)cc1)C(=O)Nc1ccc(C)c(Cl)c1 (stereo not given)	-6%	nt	8.9µM*	nt	-1%
C=CC[C@@H]1C=C[C@@H](Oc2ccc(OC)cc2)[C@H](CO)O1	nt	nt	nt	-15%[14.2 µM]	nt
CCN=c1scc(C)n1/N=C/c1ccc(O)c(O)c1O	?	1%	10µM*	?	-3%
Cc1ccc(Nc2c3c(nc4nncn24)CCC3)cc1C	nt	-10%[46.1 µM]	nt	5%[46.1 µM]	-3%
O=[N+]([O-])c1ccc(OCC(O)CN(C2CCCCC2)C2CCCCC2)cc1 (stereo not given)	-3%	-14%	-3%	?	?
COc1cc(C=NNc2ncnc3c2cnn3C(C)C)ccc1O	nt	13µM*	nt	nt	nt
COC(=O)c1ccc(OCC2c3cc(OC)c(OC)cc3CCN2C(=O)c2ccco2)cc1 (stereo not given)	-14%	4.1µM*	115%	?	2%
CN1c2ccccc2C(C)(C)C12CC(c1cccc(S(=O)(=O)N3CCCC3)c1)=NO2 (stereo not given)	2%	0.52µM*	-7%	0.46µM*	?
CCc1ccccc1NC(=O)c1ccc2nc(C(C)C)oc2c1	nt	-6%[46.1 µM]	nt	nt	20%
CCc1ccc(-c2cn3nc(C)c(C)nc3n2)cc1	50%	?	-10%	2.1µM*	0%
CCN1/C(=C/C=C/C=C/c2sc3ccccc3[n+]2CC)Sc2ccccc21	nt	1.8µM*	162%	4.6µM*	?
Cc1ccc(NC(=O)NNS(=O)(=O)c2ccc(Br)cc2)cc1	35%	0%	-22%	?	-14%
COc1ccc(N(Cc2cccs2)C(=O)COc2cc(C)c(Cl)c(C)c2)cc1	nt	-10%[46.1 µM]	nt	?	0%
Cc1cc(C)cc(C(=O)N(CCc2ccccc2)C2CC3CCC(C2)N3C)c1 (stereo not given)	-3%	?	36%	3.2µM*	-9%
Cc1[nH][nH]c(=O)c1C(c1c(C)[nH][nH]c1=O)c1cn(Cc2ccc(F)cc2)c2ccccc12	5%	-29%	-24%	-20%	-7%
O=C(CSc1nc2ccccc2[nH]1)Nc1nc(-c2cccc(Br)c2)cs1	9%	13%	-56%	11%	-4%
Cc1ccc(S(=O)(=O)NCCSc2nnnn2-c2ccccc2)cc1	0%	-17%[46.1 µM]	-26%	-14%[46.1 µM]	0%
CCNC(=O)/C(C#N)=C/c1c(N2CCCCCC2)nc2c(C)cccn2c1=O	6%	8.9µM*	55%	?	0%
Nc1ccc(C(=O)OCC(=O)N2c3ccccc3Sc3ccccc32)cc1[N+](=O)[O-]	-5%	16µM*	-36%	21µM*	0%
COc1ccc(CCNC(=O)c2c(C)oc3nc(C)nc(N4CCOCC4)c23)cc1OC	nt	22%[46.1 µM]	nt	nt	-1%
O=C(N/N=C/c1cc2ccccc2nc1Cl)[C@H]1C[C@@H]1c1ccccc1	-7%[2.32 µM]	0.37µM*	-12%	?	-13%
CC[C@H]1C(=O)OC[C@@H]1Cc1cncn1C	nt	nt	nt	-6%	nt
COc1ccc(-c2nc3scc(CCNS(=O)(=O)c4cccs4)n3n2)cc1	nt	-18%[46.1 µM]	nt	nt	-3%
SMILES	AMA1 RON2 block	Lassa entry inh	AmpC no deterg	Marburg entry inh	AmpC detergent
O=C(c1ccccc1)C1OC1C(=O)c1ccccc1 (stereo not given)	-16%	?	nt	7.9µM*	nt
Cc1csc2nc(COC(=O)c3cccc(NC(=O)COc4ccccc4Cl)c3)cc(=O)n12	nt	-28%[46.1 µM]	nt	nt	1%
CS(=O)(=O)c1ccc(Sc2nc3ccccc3s2)c([N+](=O)[O-])c1	-20%	?	-5%	11µM*	-13%
CCCCn1c(CNC(=O)CCC)nc2ccccc21	-4%	nt	7.1µM*	nt	-12%
CC(C)=CCC/C(C)=C/CO/N=C1\C[C@@H](O)[C@@H](O)[C@@H]2[C@@H]3C(=O)N(C[C@@H]4CCCO4)C(=O)[C@@H]3CC[C@@H]12	nt	nt	nt	22%[14.2 µM]	nt
Cc1ccn2cc(-c3cccc([N+](=O)[O-])c3)nc2c1	-18%	4.5µM*	?	?	-2%
Cc1ccc(N2CN=c3s/c(=C/c4cccnc4)c(=O)n3C2)cc1	nt	nt	nt	-20%[46.1 µM]	nt
Cc1cc(F)ccc1O[C@H]1C=C[C@@H](c2ccc3c(c2)OCO3)O[C@H]1CO	nt	nt	nt	14%[14.2 µM]	nt
CCc1ccc2[nH]c(=O)c(CN(CCCN3CCOCC3)C(=O)Nc3ccc(Cl)cc3)cc2c1	-15%	?	2%	?	?
Cc1ccccc1N=C1NN=C(c2ccccc2F)CS1	52%	?	-19%	15µM*	-12%
O=C(O)/C=C/c1cnn(-c2ccccc2)c1	11%	2.8µM*	-15%	?	-4%
Clc1ccccc1-c1nc(-c2ccc(Br)o2)no1	8%	nt	-28%	nt	-4%
CC(C)(C)NCC(O)(c1ccc(Cl)cc1)c1ccc(Cl)cc1	-16%	?	-28%	3.2µM*	-4%
COc1ccc(C2c3c(-c4ccccc4O)n[nH]c3C(=O)N2CCc2ccccc2)cc1 (stereo not given)	nt	?	nt	?	-5%
CC(C)=CCc1c(O)cc2oc3c(CC=C(C)C)c(O)c(O)c(CC=C(C)C)c3c(=O)c2c1O	61%	nt	14µM*	nt	6%
O=C(COc1ccc(Cl)cc1)NCCc1csc(-c2ccc(C(F)(F)F)cc2)n1	nt	9%[46.1 µM]	nt	nt	6%
Cc1ccc(S(=O)(=O)N(C)C)cc1NC(=O)CCc1c[nH]c2ccccc12	3%	-18%	-34%	-13%[14.2 µM]	1%
COP(=O)(OC)c1ccc(NCc2cc(O)ccc2O)cc1	-24%	-23%	nt	4.5µM*	nt
CCC(C)NCCC(=O)Nc1ccc(Cl)c(S(=O)(=O)Nc2ccc(Cl)cc2)c1 (stereo not given)	-10%	7%	-21%[11.4 µM]	11µM*	-13%
COc1cccc(CN(C)C(=O)c2cccc(NC(=O)CC3SC(N4CCCCC4)=NC3=O)c2)c1OC (stereo not given)	-13%	nt	126%	nt	-3%
